The entries come from a sample that favours hits as a whole.
Pf Dd2 growth – inhibitors of Plasmodium falciparum Dd2 growth. P. falciparum Dd2 growth, SYBR Green, 72 h. Potency, µM (doses to about 28.9 µM), inactives show top-dose activity, negative = inhibition, actives largely listed as inhibitors. hit rate 4.3% among 120,000. AID 1347417; active means well fitted inhibition curve with a large enough effect;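 further: plate controls were DMSO vehicle for no effect and reference drug for full effect; nearly all actives have a fitted effect of over 65% in size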
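Readout: SYBR Green fluorescence, 485 nm excitation, 535 nm emission, after ~16 h lysis at 37C. Before that, Dd2-infected red cells (2.5% hematocrit) grew 72 h with compound, 29 uM top final concentration.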
An asterisk follows results filed as active; i = inactive; [ ] = another dose, or the depositor's remark. Potency means the concentration at half of the fitted maximal effect.

SMILES	Pf Dd2 growth
CCCCN(CCCC)CCNC(=O)c1cc(-c2cccnc2)nc2ccc(S(=O)(=O)N3CCC(C)CC3)cc12	-24.9%
Cc1cc(C(=O)NCCc2noc(-c3ccncc3)n2)nn1C	-22.8%
O=C(C[C@@H]1CCNC[C@@H]1Cc1cc(-c2ccccc2)on1)NC1CC1	11.5%[44.1 µM]
c1ccc(CC2=NOC3(CCN(Cc4c[nH]c5ccccc45)CC3)C2)cc1	12.6µM*
Cc1cnc(CC2CCNC2)n1C(C)C (configuration not stated)	-12.8%
N#Cc1ccc(C(=O)N2CCCCCCNC(=O)[C@@H]3C[C@@H](c4nc(-c5cnccn5)no4)C[C@@H]32)cc1	i
Cc1cc(C(=O)N2CCC(N3CCCC(C(=O)NCCc4ccccc4)C3)CC2)n[nH]1 (configuration not stated)	9.5%
CN(C(=O)C1(N)CC1)C1CCCN(CCc2ccccc2)C1 (configuration not stated)	-12.1%
O=C(c1cc(Br)cn2ccnc12)N1CCC(N2CCCCC2)CC1	6.3%
CCNC(=O)c1cc(NC(=O)C(C)C)cc2nc(C)ccc12	-3.7%
CC(C)C[C@@H]1N[C@H](C(=O)NCc2ccco2)Cc2cn(Cc3nccn3C)c3cccc1c23	-16.2%
O=C(C1CC(=O)N(c2n[nH]c3cccc(F)c23)C1)N1CCN(c2ccc(Cl)cc2)CC1 (configuration not stated)	-21.3%
COc1cccc(C(=O)NCC2CCCN(Cc3cnc(C)s3)C2)c1OC (configuration not stated)	-12.8%
O=C1NCCCCCCN(C(=O)NCCc2ccccc2)[C@H]2CCCC[C@@H]12	i
COc1cc2c(cc1CCc1ccccc1)N([S+](=O)([O-])c1ccc3c(c1)CCO3)CC21CCN(C(C)=O)CC1	10µM*
O=C1CN(Cc2ccc(-c3ccsc3)cc2)CCN1c1ccc(Cl)nn1	-9.0%
COc1cccc(-c2ncc3c(n2)OCCN(Cc2ccc(F)cc2F)C3=O)c1F	10µM*
O=C(C1COc2ccccc2O1)N(Cc1cccnc1)c1nc2ccc(Cl)cc2s1 (configuration not stated)	i
Cc1cccc(C)c1OCC(=O)N(Cc1ccco1)Cc1ccco1	14.2%
CCc1ccccc1Nc1nn2c(=O)c3ccc(C(=O)NCc4ccccc4Cl)cc3nc2s1	11.2µM*
Cn1cnnc1CC1CCN(C(=O)c2cc(-c3ccccc3)no2)CC1	-25.7%
COCc1cc(C[C@@H]2C[C@H](NCC3CC3)C2(C)C)no1	i
CCc1ccc(CSc2nc(-c3ccccc3F)nc3c2Cc2c(CO)cnc(C)c2O3)cc1	10µM*
COc1ccc(Nc2cc3c(cn2)CN(CCc2ccccc2)CCN3)cn1	-5.4%[44.1 µM]
COc1ccc(NC(=O)CCSc2nc(-c3ccc(OC)cc3)cc(C(F)(F)F)n2)cc1	-22.4%
SMILES	Pf Dd2 growth
COc1ccc(OC)c(-c2nc3ccc(-c4ccc(OC)c(OC)c4OC)cc3o2)c1	-0.2%
CC(C)Oc1cccc(-c2n[nH]c3c2CC(=O)N(CCOc2ccccc2)C3)c1	8.91µM*
O=C(Cc1ccc(N(Cc2ccc(F)cc2)C(=O)c2ccco2)cc1)N1CCOCC1	i
O=C(Cn1nccn1)NC1CC(c2cc(N3CCC(O)C3)ncn2)C1 (configuration not stated)	-3.7%
COCCN1C[C@H]2CN(Cc3cccnc3)CCN2C1=O	25.2%[44.1 µM]
COCCC(=O)N1[C@H]2CC[C@@H]1c1cnc(-c3ccccc3)nc1C2	-14.9%
CCOC(=O)CC(NC(=O)CCc1c(C)nc2c(c(C)nn2-c2ccc(C)c(C)c2)c1C)c1ccc(C)cc1 (configuration not stated)	4.47µM*
c1ccc(Nc2cc3c(cn2)CN(Cc2cnc[nH]2)CCN3)cc1	-5.1%[44.1 µM]
Cc1nc(-c2c3n(c(=O)n(Cc4cccc(C(F)(F)F)c4)c2=O)CCCCC3)no1	4.0%
CC[C@H]1CN2CC[C@H]1C[C@@H]2CNC(=O)Nc1cccc(C#N)c1	i
C#C[C@H]1CN2CC[C@H]1C[C@@H]2CNS(=O)(=O)c1cccc(F)c1	8.91µM*
COc1cccc(CCc2ccccc2C(=O)N2CC[C@H](CO)[C@@H](O)C2)c1	-7.1%
COc1cc2c(cc1CCc1ccccc1)N(C(=O)c1ccn(C)n1)CC21CCN(C(C)=O)CC1	10µM*
Cc1nnc(NC(=O)C2CC(=O)N(c3n[nH]c4cccc(F)c34)C2)s1 (configuration not stated)	-15.5%
COc1cccc(S(=O)(=O)N2CCn3nnc(CCC(=O)NC4CC4)c3C2)c1	-24.4%
CCNC(=O)N1CCOc2ccc(CCC(=O)Nc3ccc(C)cc3)cc2C1	-8.5%
COc1cc2[nH]c(=O)n(Cc3ccc(C(=O)N4CCN(c5ccc(Cl)cc5)CC4)cc3)c(=O)c2cc1OC	-4.1%
COc1cc(OC)c(NC(=O)c2c(OC)cc(=O)n3c2CCCC3)cc1Cl	i
Cc1ccc(C2NC(=O)N(CC(=O)NCCCc3ccccc3)C3=C2C(=O)OC3)cc1 (configuration not stated)	i
CCOC(=O)N1CCC(NC(=O)c2cnn(-c3ccc(F)cc3F)c2C2CCN(C(=O)OC(C)(C)C)CC2)CC1	3.55µM*
Cc1cccc(N2CCN(c3nc4ccccc4c(=O)n3-c3ccc(Cl)cc3)CC2)c1C	i
CC1CCc2nc(NC(=O)Cc3ccc(Cl)cc3)sc2C1 (configuration not stated)	83.9%
CCc1nc2ccccc2n1CCC(=O)N[C@H]1CCOC[C@H]1C1CCOCC1	-10.2%
Cc1noc(C)c1C(=O)N1CCCCCCn2c(nnc2-c2ccc(F)cc2)CC1	3.7%
NC(=O)CNC(=O)C1=C[C@@H](NC(=O)c2cccs2)[C@@H](O)[C@H](O)C1	-0.3%[44.1 µM]
SMILES	Pf Dd2 growth
CCc1noc(-c2ccn3c(CNC(=O)c4cccc(OC)c4)nnc3c2)n1	i
C#CCN(C)C[C@H]1CN2CC[C@H]1C[C@@H]2CNS(=O)(=O)c1ccccc1	i
CC1=CCN(Cc2ccc(OCC(O)CN3CCN(C)CC3)cc2)CC1 (configuration not stated)	6.6%
COc1cc(OC)cc(C(=O)NC2CCN(c3cc(-c4ccc(F)cc4)[nH]n3)C2)c1 (configuration not stated)	-19.5%
CO[C@H]1C(=O)N(C(C)C)[C@H]1C1CCN(S(=O)(=O)c2ccc3c(c2)OCCO3)CC1	-22.5%
CC(C)C[C@@H]1N[C@H](C(=O)N2CCC(NC(=O)c3ccccc3)CC2)Cc2c[nH]c3cccc1c23	10µM*
O=C(Cc1cccnc1)N1[C@H]2CC[C@@H]1c1cnc(-c3ccc(F)cc3)nc1C2	-14.9%
COc1ccc(S(=O)(=O)N(CC(=O)NCCSc2ccc(C)cc2)c2ccc(C)cc2)cc1	-3.1%
CCC(C(=O)NCc1ccc(OC)c(OC)c1)n1nc(C)c2c(C)n(-c3ccc(C)cc3)nc2c1=O (configuration not stated)	2.82µM*
CC(C)CN(CC1CN(C(=O)Nc2cccc(Cl)c2)CCO1)C(=O)c1ccccc1 (configuration not stated)	-12.6%
O=C(NCCc1noc(-c2ccccc2)n1)C1COc2ccccc2C1 (configuration not stated)	1.4%
CCOc1cccc(CNCCCSc2nnnn2C)c1	-4.3%
CN(C)Cc1cn([C@H]2CO[C@H]3[C@@H]2OC[C@@H]3NC(=O)NC2CCCCC2)nn1	0.8%[44.1 µM]
COc1ccc2nc(N(Cc3cccnc3)C(=O)C3CCCCC3)sc2c1	2.51µM*
C=CCOc1cccc(-c2nc(C(=O)N(C)CC)cs2)c1	i
Cc1ccc(CN2C(=O)[C@@H]3C[C@@H](O)CN3C3(CN(C4CCCC4)C3)C2=O)o1	i
Cn1cc(C(=O)NCC2CN(C(=O)c3ccccc3)CC23CN(c2ccccc2)C3)cn1 (configuration not stated)	i
COCCNC(=O)c1coc(COc2ccc3c(c2)C(c2cccc(F)c2)N(C(=O)C(C)C)CC3)n1 (configuration not stated)	-10.2%

Source: PubChem BioAssay
